The values that follow come from PubChem BioAssay (NCI).

Structures are written as SMILES. The panel holds about 83,000 compounds, 20% with a hit somewhere; the sample as a whole holds those more often.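 The test compound was applied at a single concentration to cells in 96-well plates for 48 hours, and percent growth was recorded.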 The source made the active and inactive calls. Rule for the calls: active = growth percent below 10; inactive = the rest.

The experiment has as its system CCRF-CEM leukemia. In words: NCI-60 one-dose screen, 48 h (100 = growth as untreated, 0 = no growth, -100 = all killed). The note with it: 10 µM unless noted.
Regarding `Clc1ccc([I+]c2ccc(Cl)cc2Cl)c(Cl)c1`, the growth is -1.96% (active).

As to `Cc1ccc(C2=NN(c3ccc(S(N)(=O)=O)cc3)C(c3cn(-c4ccccc4)nc3-c3ccccc3)C2)cc1` (stereo not drawn), the growth was 40.3% (inactive).

As to `N#CC1=C(N)OC2=C(C(=O)CCC2)C1c1ccco1` (stereo not drawn), the growth was 107% (inactive).

Take `COC1=CC(c2ccc[nH]2)=N/C1=C\c1[nH]c(C)c(C(=O)CCCCC(=O)Oc2ccc3c(c2)CCC2C3CC[C@]3(C)[C@@H](O)CC[C@@H]23)c1C` (stereo partly drawn): the growth was 17.2% (inactive).

`COc1ccc(NC(=O)CSc2nc3ccccc3c(=O)n2Cc2cc(OC)c(OC)c(OC)c2)cc1`: the growth was 90.1% (inactive).

Turning to `Nc1c(C(=O)Nc2c(Cl)cccc2Cl)sc2nc3c(cc12)CCCCC3`, the growth was 43.7% (inactive).

As for `O=C(CN1CCN(c2cc3c(cc2F)c(=O)c(C(=O)O)cn3C2CC2)CC1)Nc1ccc(C(=O)/C=C/c2ccccc2)cc1`, the growth was 15.2% (inactive).

For `COc1cc(/C=C/C(=O)c2ccc(NC(=O)CN3CCN(c4cc5c(cc4F)c(=O)c(C(=O)O)cn5C4CC4)CC3)cc2)cc(OC)c1OC`, the growth is -13.7% (active).

Regarding `NC(=O)c1c(NC(=O)c2ccc(OCC3CCCO3)cc2)sc2c1CCCC2` (stereo not drawn), the growth is 79.9% (inactive).

Take `COc1ccc(/C=C/C(=O)OCC(=O)NNC(=O)c2ccccc2)cc1OC`: the growth is 93.8% (inactive).

Turning to `Cc1sc(N=Nc2ccc(N(C)C)cc2)[n+]([O-])c1C`, the growth is 104% (inactive).

In the case of `O=C(/C=C/c1ccccc1)n1c(-c2ccc(Cl)cc2)nc2ccccc21`, the growth was -23.9% (active).

Take `COC(=O)[C@H]1[C@H](OC)[C@@H](OC(=O)/C=C/c2ccncc2)CC2CN3CCc4c([nH]c5cc(OC)ccc45)[C@@H]3C[C@@H]21` (stereo partly drawn): the growth was 57.5% (inactive).
